Assay results as given in PubChem BioAssay (Tox21).
Several values for one entry are separate records, joined by “and”; a condition that tells them apart may be missing. Equal values may be shown once. Inconclusive results are not listed. More than one record can exist for a structure, and the calls need not agree. Activity calls are given as the source filed them. Unless noted, the call rests on the fitted dose curve; in most records, active means well fitted curve in the direction sought with a large enough effect in the repeat runs; inconclusive means weak or mixed curves; inactive means no such curve, though single readings can be large; an effect the other way counts as inactive or inconclusive.

Experiments:
[1] = molecular target: Progesterone receptor (Homo sapiens) (UniProt P06401); test: qHTS assay to identify small molecule agonists of the progesterone receptor (PR) signaling pathway (AID 1346784; calls by dose curve; further: nearly all actives have a fitted effect of over 30% in size; further: potency means the concentration at half of the fitted maximal effect)
Sequence of Progesterone receptor (Homo sapiens) (P06401 whole entry, looked up): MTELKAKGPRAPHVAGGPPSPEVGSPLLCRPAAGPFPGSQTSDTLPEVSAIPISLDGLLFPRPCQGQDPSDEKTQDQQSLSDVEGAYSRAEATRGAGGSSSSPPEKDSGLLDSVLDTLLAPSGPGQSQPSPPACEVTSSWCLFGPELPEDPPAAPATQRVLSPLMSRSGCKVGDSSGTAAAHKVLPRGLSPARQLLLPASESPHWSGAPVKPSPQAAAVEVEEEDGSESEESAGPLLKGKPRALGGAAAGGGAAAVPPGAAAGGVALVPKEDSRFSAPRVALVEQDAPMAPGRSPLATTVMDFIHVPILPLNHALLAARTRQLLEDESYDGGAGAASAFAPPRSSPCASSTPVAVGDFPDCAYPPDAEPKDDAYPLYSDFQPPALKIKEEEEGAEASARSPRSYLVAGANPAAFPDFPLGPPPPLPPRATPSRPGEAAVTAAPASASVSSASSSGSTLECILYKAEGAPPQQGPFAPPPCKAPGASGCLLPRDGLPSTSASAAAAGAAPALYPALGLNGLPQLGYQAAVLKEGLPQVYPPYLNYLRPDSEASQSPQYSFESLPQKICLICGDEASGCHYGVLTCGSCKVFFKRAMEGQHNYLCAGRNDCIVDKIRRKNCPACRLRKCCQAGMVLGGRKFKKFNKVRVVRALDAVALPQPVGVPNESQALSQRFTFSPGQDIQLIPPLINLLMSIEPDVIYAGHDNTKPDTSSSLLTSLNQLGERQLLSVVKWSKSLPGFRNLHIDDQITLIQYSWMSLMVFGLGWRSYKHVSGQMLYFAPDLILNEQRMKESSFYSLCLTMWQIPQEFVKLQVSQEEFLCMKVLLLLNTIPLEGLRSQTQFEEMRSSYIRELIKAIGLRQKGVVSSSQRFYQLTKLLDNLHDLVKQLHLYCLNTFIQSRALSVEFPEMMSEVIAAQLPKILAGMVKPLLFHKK
How it was run: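 PR-UAS-bla HEK 293T cells carrying a UAS-driven beta-lactamase reporter were seeded in medium with 2% charcoal-stripped FBS, preincubated 6 hr at 37C, then exposed to compounds in DMSO for 16 hr; agonism was read by LiveBLAzer B/G FRET fluorescence.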

[2] = molecular target: Progesterone receptor (Homo sapiens) (UniProt P06401); test: qHTS assay to identify small molecule antagonists of the progesterone receptor (PR) signaling pathway (AID 1346795; active means well fitted inhibition curve with a large enough effect in the signal ratio in the repeat runs, not every such curve was filed as active; the % refers to the signal ratio; further: potency means the concentration at half of the fitted maximal effect)
How it was run: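 PR-UAS-bla HEK293T cells carrying a UAS-driven beta-lactamase reporter were plated in medium with 2% charcoal-stripped FBS and rested 6 hr at 37C. Compounds were added with 1 nM R5020 (final) for 16 hr, then FRET substrate loaded 2 hr at room temperature.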

[3] = qHTS assay to identify small molecule antagonists of the progesterone receptor (PR) signaling pathway - cell viability counter screen (AID 1346798); further: series mostly up to about 92 µM; nearly all actives have a fitted effect of over 50% in size
How it was run: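 PR-UAS-bla HEK293T cells in medium with 2% charcoal-stripped FBS were treated with compounds plus R5020 for 16 hr at 37C. Cell viability was then read by CellTiter-Glo luminescence after 30 min at room temperature in the same wells.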

[4] = qHTS assay to identify small molecule antagonists of the TGF-beta/Smad signaling pathway - cell viability counter screen (AID 1346824); further: nearly all actives have a fitted effect of over 50% in size
How it was run: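 SBE-bla HEK 293T cells were plated overnight at 37 C, then given compounds in DMSO plus TGF-beta1 (added as 0.25 ng/mL solution) for 5 hr. After the bla read, CellTiter-Glo was added to the same wells and luminescence read after 30 min at room temperature.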

[5] = qHTS assay to identify small molecule agonists of the TGF-beta/Smad signaling pathway - cell viability counter screen (AID 1346829); further: top concentration of the series differs between compounds; nearly all actives have a fitted effect of over 45% in size
How it was run: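 CellTiter-Glo luminescence readout; SBE-bla HEK 293T cells, overnight plating, compound 5 hr at 37 C/5% CO2, then bla substrate 2 hr RT, then CellTiter-Glo 30 min RT.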

[6] = qHTS assay to identify small molecule agonists of the TGF-beta/Smad signaling pathway (AID 1346859; active means well fitted activation curve with a large enough effect in the signal ratio in the repeat runs, not every such curve was filed as active; the % refers to the signal ratio; further: series mostly up to about 77 µM)
How it was run: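 HEK 293T cells stably carrying a beta-lactamase reporter driven by the Smad binding element were seeded overnight, exposed to DMSO-dissolved compounds for 5 hr at 37 C, 5% CO2, then loaded with FRET substrate for 2 hr at room temperature.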

[7] = molecular target: Thyrotropin-releasing hormone receptor (Homo sapiens) (UniProt P34981); test: qHTS assay to identify small molecule antagonists of the thyrotropin-releasing hormone receptor (TRHR) signaling pathway (AID 1346877; active means well fitted inhibition curve with a large enough effect in the repeat runs, not every such curve was filed as active; further: series mostly up to about 51 µM)
Sequence of Thyrotropin-releasing hormone receptor (Homo sapiens) (P34981 whole entry, looked up): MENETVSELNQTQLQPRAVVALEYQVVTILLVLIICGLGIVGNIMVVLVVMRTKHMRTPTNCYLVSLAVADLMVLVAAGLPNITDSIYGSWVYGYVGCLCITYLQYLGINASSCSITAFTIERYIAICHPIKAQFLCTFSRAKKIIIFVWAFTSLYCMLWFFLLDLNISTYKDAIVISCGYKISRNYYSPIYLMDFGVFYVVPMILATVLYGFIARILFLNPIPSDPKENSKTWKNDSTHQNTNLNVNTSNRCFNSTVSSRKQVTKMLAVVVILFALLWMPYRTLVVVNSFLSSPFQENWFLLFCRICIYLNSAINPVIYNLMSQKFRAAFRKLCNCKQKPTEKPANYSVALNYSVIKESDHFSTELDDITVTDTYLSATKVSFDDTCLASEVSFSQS
How it was run: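 Overnight-plated (18 h, 37 °C) HEK293 cells expressing TRHR were dye-loaded 2 h, treated with compound, then stimulated with TRH at 1 nM final. Fluorescence intensity was captured every second for 3 min.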

[8] = molecular target: Thyrotropin-releasing hormone receptor (Homo sapiens) (UniProt P34981); test: qHTS assay to identify small molecule agonists of the thyrotropin-releasing hormone receptor (TRHR) signaling pathway (AID 1346891; calls by dose curve; further: series mostly up to about 58 µM)
How it was run: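 TRHR-expressing HEK293 cells were plated 18 h at 37 °C/5% CO2, loaded with calcium dye 2 h at 37 °C, then given compound in DMSO; fluorescence was read kinetically for 3 min at 1 s intervals.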

[9] = Human pregnane X receptor (PXR) small molecule agonists, qHTS cell viability counter screen (AID 1346977); further: nearly all actives have a fitted effect of over 50% in size; further: potency means the concentration at half of the fitted maximal effect
How it was run: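 PXR-Luc HepG2 cells in medium with 5% charcoal-stripped FBS were pre-incubated 5hr, then exposed to compounds for 24hr at 37C. Viability was read in the same wells by CellTiter-Fluor fluorescence, reagent added after 23hr with a 1hr incubation.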

[10] = Caspase-3/7 induction in HepG2 cells by small molecules, qHTS assay (AID 1346978); further: nearly all actives have a fitted effect of over 15% in size
How it was run: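 Wild-type HepG2 cells (2,000/well) were settled 5 h at 37 C, 5% CO2, then exposed to compounds in DMSO for 17 h. Caspase-3/7 activity was read by luminescence 30 min after adding Caspase-Glo 3/7 reagent at room temperature.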

[11] = Caspase-3/7 induction in CHO-K1 cells by small molecules, qHTS assay (AID 1346980); further: nearly all actives have a fitted effect of over 15% in size
How it was run: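 Wild-type cells were seeded at 1,500 per well and settled 5 hr at 37 C, 5% CO2, then exposed to DMSO-dissolved compounds for 17 hr. Caspase-Glo 3/7 reagent was added, and luminescence was read after 30min at room temperature.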

[12] = Caspase-3/7 induction in HepG2 cells by small molecules, qHTS cell viability counter screen (AID 1346981); further: series mostly up to about 92 µM; nearly all actives have a fitted effect of over 30% in size
How it was run: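 Treatment of HepG2 cells with DMSO-delivered compounds ran 16 hr at 37 C following a 5-hr pre-incubation of 2,000 cells/well. CellTiter-Fluor fluorescence, read after 1 hr, served as the viability measure in a qHTS format.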

[13] = molecular target: Nuclear receptor subfamily 1 group I member 2 (Homo sapiens) (UniProt O75469); test: Human pregnane X receptor (PXR) small molecule agonists, qHTS assay (AID 1346982); further: nearly all actives have a fitted effect of over 35% in size; further: potency means the concentration at half of the fitted maximal effect
Sequence of Nuclear receptor subfamily 1 group I member 2 (Homo sapiens) (O75469 whole entry, looked up): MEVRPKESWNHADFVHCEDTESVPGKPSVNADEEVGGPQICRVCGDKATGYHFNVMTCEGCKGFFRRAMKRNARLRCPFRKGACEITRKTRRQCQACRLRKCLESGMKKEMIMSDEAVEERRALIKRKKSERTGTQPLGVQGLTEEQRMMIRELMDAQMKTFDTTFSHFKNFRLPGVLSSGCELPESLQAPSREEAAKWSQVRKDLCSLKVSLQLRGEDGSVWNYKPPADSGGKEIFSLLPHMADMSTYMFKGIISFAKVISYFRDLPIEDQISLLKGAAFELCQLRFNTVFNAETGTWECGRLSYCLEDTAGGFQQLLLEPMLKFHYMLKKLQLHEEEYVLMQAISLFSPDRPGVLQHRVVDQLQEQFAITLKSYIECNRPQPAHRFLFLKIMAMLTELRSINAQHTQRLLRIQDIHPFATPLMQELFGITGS
How it was run: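 Stable HepG2 line reporting PXR-mediated CYP3A4 expression via luciferase. Treatment: 24 hr with compounds in DMSO at 37 C. Detection: ONE-Glo luminescence.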

[14] = molecular target: Cytochrome P450 2D6 (Homo sapiens) (UniProt P10635); test: Cytochrome P450 Family 2 Subfamily D Member 6 (CYP2D6) small molecule antagonists: luciferase reporter qHTS assay (AID 1671196); further: nearly all actives have a fitted effect of over 50% in size; further: potency means the concentration at half of the fitted maximal effect
Sequence of Cytochrome P450 2D6 (Homo sapiens) (P10635 whole entry, looked up): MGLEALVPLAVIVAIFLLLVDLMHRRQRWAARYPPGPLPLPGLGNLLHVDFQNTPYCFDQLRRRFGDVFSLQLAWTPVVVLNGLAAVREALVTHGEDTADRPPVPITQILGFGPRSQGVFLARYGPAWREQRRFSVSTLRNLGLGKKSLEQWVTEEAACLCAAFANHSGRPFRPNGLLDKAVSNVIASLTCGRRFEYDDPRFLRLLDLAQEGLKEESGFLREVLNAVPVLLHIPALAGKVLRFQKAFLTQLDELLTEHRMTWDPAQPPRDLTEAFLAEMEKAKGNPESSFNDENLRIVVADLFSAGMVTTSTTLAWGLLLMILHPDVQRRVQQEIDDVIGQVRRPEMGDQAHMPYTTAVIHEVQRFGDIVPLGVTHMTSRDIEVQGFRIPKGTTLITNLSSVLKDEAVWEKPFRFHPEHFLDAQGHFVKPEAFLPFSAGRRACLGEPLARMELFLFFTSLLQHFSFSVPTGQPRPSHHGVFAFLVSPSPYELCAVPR
How it was run: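 Chemicals tested for interference with CYP2D6 activity; proluciferin substrate, NADPH regeneration, 1 h at room temperature, luminescent detection.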

[15] = molecular target: Cytochrome P450 2C19 (Homo sapiens) (UniProt P33261); test: Cytochrome P450 Family 2 Subfamily C Member 19 (CYP2C19) small molecule antagonists: luciferase reporter qHTS assay (AID 1671197); further: nearly all actives have a fitted effect of over 65% in size; further: potency means the concentration at half of the fitted maximal effect
Sequence of Cytochrome P450 2C19 (Homo sapiens) (P33261 whole entry, looked up): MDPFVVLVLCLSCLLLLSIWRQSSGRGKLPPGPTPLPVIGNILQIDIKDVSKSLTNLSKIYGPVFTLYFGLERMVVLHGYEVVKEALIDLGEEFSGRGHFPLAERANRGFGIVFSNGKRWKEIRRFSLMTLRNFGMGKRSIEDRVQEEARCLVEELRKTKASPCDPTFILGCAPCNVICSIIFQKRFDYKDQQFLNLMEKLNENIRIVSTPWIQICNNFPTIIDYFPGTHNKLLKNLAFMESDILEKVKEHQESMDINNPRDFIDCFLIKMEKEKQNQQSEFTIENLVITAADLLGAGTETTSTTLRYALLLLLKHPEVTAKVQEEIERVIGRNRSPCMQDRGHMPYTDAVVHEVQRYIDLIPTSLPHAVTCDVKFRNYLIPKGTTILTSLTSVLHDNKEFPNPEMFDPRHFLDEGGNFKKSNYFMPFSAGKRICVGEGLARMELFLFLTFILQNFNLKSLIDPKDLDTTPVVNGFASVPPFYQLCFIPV
How it was run: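 Enzyme-substrate mix with proluciferin substrate (P450-Glo CYP2C19 system) preincubated with compounds 10 min at room temperature; NADPH regeneration solution added, 37C for 1 h; detection reagent stops reaction, luminescence read after 20 min. Ketoconazole positive control.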

[16] = Caspase-3/7 induction in CHO-K1 cells by small molecules, qHTS cell viability counter screen (AID 1346979); further: nearly all actives have a fitted effect of over 35% in size; further: potency means the concentration at half of the fitted maximal effect
How it was run: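 Wild-type CHO-K1 cells were seeded at 1,500 per well, rested 5hr at 37 C, then exposed to compounds in DMSO. After 16hr, CellTiter-Fluor reagent was added and fluorescence read 1hr later as the viability measure.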

[17] = qHTS assay to identify small molecule agonists of the progesterone receptor (PR) signaling pathway - cell viability counter screen (AID 1346799; calls by dose curve; further: nearly all actives have a fitted effect of over 45% in size)
How it was run: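 PR-UAS-bla HEK293T cells, 3,000 per well in medium with 2% charcoal-stripped FBS, were preincubated 6 hr at 37C, then exposed to compounds for 16 hr; viability was read as CellTiter-Glo luminescence after 30 min at room temperature.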

Measured: Potency

[Cl][Pt-2]([Cl])([Cl])[Cl]
active: [14] 40.1 µM | [15] 22.6 µM
not listed: [16] | [17]
inactive: all other assays above

OC/C=C/CO
active: [14] 17.8 µM
not listed: [17]
inactive: all other assays above

OC1CCCc2ccccc21 (stereo not given)
not listed: [6] | [15]
inactive: all other assays above

CCCC1CCC(=O)CC1
not listed: [6]
inactive: all other assays above

COCCOc1cc2cc(C(=O)NC3CCN(C(C)C)CC3)n(CC(=O)Nc3ccc(Cl)cn3)c2cn1
active: [9] 53.9 µM
not listed: [15] | [17]
inactive: all other assays above

Oc1c(I)cc(Cl)c2cccnc12
active: [2] 6.84 µM and 7.5 µM | [16] 27.3 µM and 29.8 µM | [13] 24.3 µM and 23.7 µM
not listed: [6] | [8] | [14] | [15]
inactive: all other assays above

C=Cc1cccc(C)c1
39.5 µM (active) and inactive: [14]
60.5 µM (active) and inactive: [16]
not listed: [6] | [7] | [8] | [15]
inactive: all other assays above

Nc1cc(Cl)c(O)c(Cl)c1
active: [14] 15.9 µM
not listed: [6] | [7] | [8] | [13] | [15] | [16]
inactive: all other assays above

O=[N+]([O-])c1ccc(F)c(Cl)c1
active: [1] 1.09 µM | [15] 79.9 µM
not listed: [17]
inactive: all other assays above
